Assay [1] can be described thus: qHTS Assay for Identifying Gametocytocidal Compounds (AID 743244; active means well fitted curve in the direction sought with a large enough effect; an effect the other way counts as inactive or inconclusive; further: potency means the concentration at half of the fitted maximal effect;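 on max response: on the % scale 0 is the no-effect control and ±100 the full control effect; actives lower the fluorescent signal which means gametocytes are killed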). The conditions noted are these: P. falciparum 3D7 stage III-V gametocytes, alamarBlue, 72 h; max response: stronger effect = lower value. The procedure, abridged:
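Stage III-V P. falciparum 3D7 gametocytes, 20,000 per well, were exposed to compounds for 72 h at 37C, 5% CO2. AlamarBlue was then added for 24 h and viability was read as fluorescence at Ex 525/Em 598 nm.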
(qHTS replaces the single test concentration by a dilution series.)

Assay [2] in a line: qHTS profiling for inhibitors of Plasmodium falciparum (3D7) proliferation (AID 743322).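 Further: infected erythrocytes exposed to compound for 72 h before lysis; 100% = DMSO vehicle wells and 0% = 0.29 µM artemisinin.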 Conditions: P. falciparum 3D7 proliferation; at 28.7 µM (top of the series). In short, it runs like this: (§1)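 Parasite DNA was quantified by SYBR Green I fluorescence (ex 485, em 535 nm) after overnight lysis in saponin/Triton buffer at room temperature. Cultures at 0.3% parasitemia and 2.5% hematocrit were first exposed to compound for 72 h at 37 C; signals were normalised to artemisinin (0.29 uM) and vehicle wells.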

Assay [3] is described as follows: qHTS profiling for inhibitors of Plasmodium falciparum (DD2) proliferation (AID 743323). The conditions noted are these: lower = more inhibition; at 28.7 µM (top of the series). The procedure, abridged:
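P. falciparum Dd2-infected erythrocytes (0.3% parasitemia, 2.5% hematocrit) exposed 72 h at 37 C, 5% CO2. Lysis with SYBR Green, overnight at room temperature, fluorescence 485/535 nm; normalized to 0.29 uM artemisinin and DMSO.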

A short description of assay [4]: qHTS profiling for inhibitors of Plasmodium falciparum (HB3) proliferation (AID 743324; active means well fitted curve in the direction sought with a large enough effect; an effect the other way counts as inactive or inconclusive;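 further: 100% = DMSO vehicle wells and 0% = artemisinin-treated control wells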). Conditions: Plasmodium falciparum HB3 blood-stage proliferation; at 28.7 µM (top of the series). In short, it runs like this:
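SYBR Green fluorescence (485 ex/535 em) of lysed cultures, incubated overnight at room temperature in the dark, quantifies parasite DNA. Infected erythrocytes at 0.3% parasitemia and 2.5% hematocrit were exposed 72 h; values normalized to DMSO and 0.29 uM artemisinin controls.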

Assay [5] is described as follows: qHTS profiling of the MIPE4 collection as inhibitors of Plasmodium falciparum (3D7) proliferation (AID 743344).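 Further: scaled between DMSO vehicle wells and 0.29 µM artemisinin as full inhibition.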 The conditions noted are these: P. falciparum 3D7 in erythrocytes, SYBR Green DNA fluorescence, 72 h; at 28.5 µM (top of the series) unless noted. In short, it runs like this:
as §1

The nature of assay [6]: qHTS profiling of the MIPE4 collection as inhibitors of Plasmodium falciparum (DD2) proliferation (Rep 2) (AID 743346). Conditions: P. falciparum Dd2 in erythrocytes, SYBR Green DNA, 72 h; at 28.5 µM (top of the series) unless noted. In short, it runs like this: as §1
A short description of assay [7]: qHTS profiling of the MIPE4 collection as inhibitors of Plasmodium falciparum (HB3) proliferation (AID 743347).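 Further: plate controls were DMSO vehicle wells for no effect and artemisinin wells for full effect.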 Conditions: P. falciparum HB3 in erythrocytes, SYBR Green DNA, 72 h; at 28.5 µM (top of the series) unless noted. The procedure, abridged:
as §1

The conditions of assay [8]: Ebola virus entry assay, green fluorescence channel.
For assay [9] the following is noted: Ebola virus entry assay, blue channel fluorescence.
The conditions of assay [10]: Ebola virus entry assay, ratio channel.
A short description of assay [11]: qHTS profiling of the MIPE4 collection as inhibitors of Plasmodium falciparum (DD2) proliferation (AID 743345). Conditions: P. falciparum Dd2 in erythrocytes, SYBR Green DNA, 72 h; at 28.5 µM (top of the series) unless noted. In short, it runs like this:
as §1

The target in assay [12] is T1, Hexokinase-4 (Homo sapiens) + Glucokinase regulatory protein (Homo sapiens) (UniProt P35557+Q14397). Nature of the assay: qHTS assay for inhibitors of recombinant human GCK-GKRP interaction: ADP-Glo assay (AID 743206; active means well fitted curve in the direction sought with a large enough effect; an effect the other way counts as inactive or inconclusive;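 further: plate controls were DMSO plus enzyme for no effect and no enzyme for full effect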). In short, it runs like this:
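Pin-transferred compounds meet a 15 nM GST-GCK/15 nM FLAG-GKRP/2 uM S6P mix (dispense concentrations). ATP is then added to 0.4 mM final with 5 mM glucose, and the reaction runs 60 min at room temperature. ADP is quantified luminescently.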

Assay [13] deals with T1, Hexokinase-4 (Homo sapiens) + Glucokinase regulatory protein (Homo sapiens). The assay is described as follows: qHTS assay for inhibitors of recombinant human GCK-GKRP interaction: HTRF assay (AID 743207; active means well fitted curve in the direction sought with a large enough effect; an effect the other way counts as inactive or inconclusive;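 further: 0% = DMSO with GCK present and -100% = DMSO wells lacking GCK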). The procedure, abridged:
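After 60 min equilibration at room temperature with anti-FLAG XL665 and anti-GST antibodies, FRET ratio (665/615 nm, excitation 320 nm) was read. Proteins: GST-GCK and FLAG-GKRP, each 5 nM, plus 2 uM S6P, pH 7.1 buffer; GCK-free wells define minimum signal.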

Values joined by “and” are separate entries in the source; they are usually repeats but may differ in a detail not shown here. Equal values may be shown once. Records with an inconclusive call do not appear. For some of these results: Results with a measured potency or affinity are listed apart. Active and inactive are the calls of the source. Unless noted, how the calls were made is not given here.
Wherever efficacy is given: 0% is about no effect.

T1 sequence (P35557 whole entry, looked up): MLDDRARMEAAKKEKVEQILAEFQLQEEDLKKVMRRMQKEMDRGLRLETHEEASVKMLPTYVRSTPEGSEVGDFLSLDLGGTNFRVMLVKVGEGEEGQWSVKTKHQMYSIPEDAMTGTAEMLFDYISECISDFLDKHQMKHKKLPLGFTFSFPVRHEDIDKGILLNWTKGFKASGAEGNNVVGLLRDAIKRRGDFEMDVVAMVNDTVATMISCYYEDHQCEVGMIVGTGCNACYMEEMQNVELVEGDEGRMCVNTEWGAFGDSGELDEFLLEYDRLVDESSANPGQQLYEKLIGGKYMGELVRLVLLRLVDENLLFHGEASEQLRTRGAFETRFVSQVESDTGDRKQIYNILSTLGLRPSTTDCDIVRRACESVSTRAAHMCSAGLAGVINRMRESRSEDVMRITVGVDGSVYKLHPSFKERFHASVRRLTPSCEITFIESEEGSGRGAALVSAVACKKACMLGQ
T1 sequence (Q14397 whole entry, looked up): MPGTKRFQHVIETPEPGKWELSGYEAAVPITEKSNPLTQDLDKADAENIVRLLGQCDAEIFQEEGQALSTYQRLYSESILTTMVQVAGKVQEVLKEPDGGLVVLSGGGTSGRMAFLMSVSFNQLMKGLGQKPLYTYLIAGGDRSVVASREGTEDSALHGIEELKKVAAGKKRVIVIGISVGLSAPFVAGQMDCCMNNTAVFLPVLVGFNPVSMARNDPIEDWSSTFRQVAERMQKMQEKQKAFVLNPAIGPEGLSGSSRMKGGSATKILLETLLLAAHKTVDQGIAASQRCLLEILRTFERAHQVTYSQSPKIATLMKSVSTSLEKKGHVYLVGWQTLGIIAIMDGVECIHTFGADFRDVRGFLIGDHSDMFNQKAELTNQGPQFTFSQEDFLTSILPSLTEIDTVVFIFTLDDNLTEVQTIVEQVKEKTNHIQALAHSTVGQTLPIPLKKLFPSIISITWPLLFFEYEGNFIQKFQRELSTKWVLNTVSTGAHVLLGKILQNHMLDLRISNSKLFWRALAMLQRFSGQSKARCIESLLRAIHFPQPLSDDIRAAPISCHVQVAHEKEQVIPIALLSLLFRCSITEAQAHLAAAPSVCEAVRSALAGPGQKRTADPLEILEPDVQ

With `CNC(=O)N1N=C(c2ccc(N)cc2)c2cc3c(cc2CC1C)OCO3` (centres undefined), the max response in assay [1] was -1.27% (inactive). For the same compound, in assay [2], the remaining parasite growth % (stronger effect = lower value) was 46.2%. For the same compound, the activity, percent of control in assay [3] came to 92.1%. Besides, in [4], the remaining proliferation (% of control), lower = more inhibition turned out to be 83.9%. In assay [5], this compound displayed a parasite growth, % of DMSO control of 269%. In assay [6], this compound gave a parasite growth, % of control (lower = inhibition) of 67.9%. The growth, % of control in assay [7] came to 248%.
In the case of `CC1=C2C[C@@H]3[C@@H](CC=C4C[C@@H](O)CC[C@@]43C)[C@@H]2CC[C@]12O[C@H]1C[C@H](C)CN[C@H]1[C@H]2C`, the Potency in [1] is 23.5 µM (active). For the same compound, the remaining parasite growth % (stronger effect = lower value) in assay [2] was 66.1%. In assay [3], the activity, percent of control is 39%. In [4], this compound showed a remaining proliferation (% of control), lower = more inhibition of 5.81%. In [5], the parasite growth, % of DMSO control turned out to be 61.1%. In assay [6], this compound gave a parasite growth, % of control (lower = inhibition) of 33.5%. This compound registered a growth, % of control in [7] of 71.2%.
Turning to `CC1NCCOC1c1ccccc1` (centres undefined), in assay [1], the max response is 1.41% (inactive). The efficacy in assay [8] is -41.7% (inactive). In addition, the result in assay [9] and in assay [10] was inactive.
With `Clc1ccc(CCC(Cn2ccnc2)Sc2c(Cl)cccc2Cl)cc1` (centres undefined), the Potency in [1] was 7.94 µM (active). Moreover, the efficacy in assay [8] is -22% (inactive). Moreover, the results for the AC50 in assay [9] and in assay [10] were 25.1 µM (active) and 22.4 µM (active), respectively.
As for `O=c1c(O)c(-c2ccc(O)c(O)c2)oc2cc(O)cc(O)c12`, the max response in [1] was 43.6% (inactive) and 2.58% (inactive) and 14.8% (inactive). Moreover, in assay [8], the efficacy was -18.8% (inactive). Further, in [9], the outcome was inactive.
Take `C[C@@H]1[C@@H](C(=O)C[C@H]2O[C@@H]3O[C@]4(C)CC[C@@H]5[C@H](C)CC[C@@H]([C@H]2C)[C@@]35OO4)O[C@@H]2O[C@]3(C)CC[C@H]4[C@H](C)CC[C@@H]1[C@@]24OO3`: in [1], the Potency is 0.0066 µM (active). In addition, the remaining parasite growth % (stronger effect = lower value) in assay [2] is -0.0732%. Moreover, the activity, percent of control in assay [3] is -0.0237%. The remaining proliferation (% of control), lower = more inhibition in assay [4] was found to be 0.763%. The same compound returned a parasite growth, % of DMSO control in assay [5] of 20.5%. The compound also showed a parasite growth, % of control (lower = inhibition) in assay [6] of 8.22%. In assay [7], this compound showed a growth, % of control of 29.5%.
As for `COc1ccc2c(c1OC)CN1CCc3cc4c(cc3C1C2)OCO4` (centres undefined), the max response in [1] is 4.63% (inactive). The compound also displayed a parasite growth, % of DMSO control in [5] of 12.7%. In addition, the parasite growth, % of control (lower = inhibition) in [6] was determined as 10.1%. Besides, the growth, % of control in assay [7] was 7.61%. For the same compound, the efficacy in assay [8] is -21% (inactive). In addition, the result in assay [9] and in assay [10] was inactive.
With `CC(C)(N)Cc1ccc(Cl)cc1`, the max response in [1] was 12.2% (inactive). Moreover, in assay [8], the efficacy was 29.5% (inactive). In addition, the compound was classed as inactive in assay [9] and in assay [10].
With `C[C@@H]1[C@@H](CC(C[C@H]2O[C@@H]3O[C@]4(C)CC[C@@H]5[C@H](C)CC[C@@H]([C@H]2C)[C@@]35OO4)C[S+](=O)([O-])c2ccc(COC(=O)N(C)C)cc2)O[C@@H]2O[C@]3(C)CC[C@H]4[C@H](C)CC[C@@H]1[C@@]24OO3` (some centres undefined), in assay [1], the Potency was 0.0023 µM (active). Moreover, the remaining parasite growth % (stronger effect = lower value) in [2] is -0.6%. Further, the activity, percent of control in assay [3] was -0.0428%. In [4], this compound displayed a remaining proliferation (% of control), lower = more inhibition of 0.323%. The same compound came in with a parasite growth, % of DMSO control in [5] of 25.5%. For the same compound, the parasite growth remaining, % of DMSO control (lower = more inhibition) in [11] is 6.65%. This compound also had a parasite growth, % of control (lower = inhibition) in assay [6] of 23.2%. In [7], this compound returned a growth, % of control of 20.9%.
As for `CN(C)CCN(C)CCc1ccc(Cl)c(Cl)c1`, the remaining parasite growth % (stronger effect = lower value) in assay [2] is 55.4%. The activity, percent of control in [3] was 25%. Further, in [4], the remaining proliferation (% of control), lower = more inhibition was 36.8%. Also, in assay [5], the parasite growth, % of DMSO control amounted to 50%. This compound also registered a parasite growth, % of control (lower = inhibition) in assay [6] of 18.2%. The same compound yielded a growth, % of control in assay [7] of 72.7%.
On to `CNC(=O)c1ccc(N2C(=S)N(c3ccc(C#N)c(C(F)(F)F)c3)C(=O)C23CCC3)cc1F`, for which the max response in [1] was -1.03% (inactive). Besides, in assay [2], the remaining parasite growth % (stronger effect = lower value) turned out to be 74.2%. The activity, percent of control in [3] is 76.1%. Moreover, the remaining proliferation (% of control), lower = more inhibition in assay [4] is 43.8%. The same compound displayed a parasite growth, % of DMSO control in assay [5] of 36.9%. In assay [11], this compound displayed a parasite growth remaining, % of DMSO control (lower = more inhibition) of 81.7%. Further, the parasite growth, % of control (lower = inhibition) in assay [6] is 45.4%. Moreover, the growth, % of control in [7] amounted to 69.7%.
Turning to `C=CCN1CC[C@]23c4c5ccc(O)c4O[C@H]2C(=O)CC[C@@]3(O)[C@H]1C5`, the max response in assay [1] is 6.99% (inactive) and 10.2% (inactive). The efficacy in assay [8] is 15.7% (inactive). Besides, the call in [9] and in [10] was inactive.
In the case of `CCCCC/C=C\C/C=C\C/C=C\C/C=C\CCCC(=O)NC1CC1`, in assay [1], the max response is 45.8% (inactive). Moreover, in assay [2], the remaining parasite growth % (stronger effect = lower value) was 6.79%. For the same compound, the activity, percent of control in assay [3] came to 5.26%. For the same compound, the remaining proliferation (% of control), lower = more inhibition in assay [4] is 3.08%.
For the compound `COC[C@H]1OC(=O)c2coc3c2[C@@]1(C)C1=C(C3=O)C2CCC(=O)[C@@]2(C)C[C@H]1OC(C)=O` (some centres undefined), the outcome in assay [12] and in assay [13] was inactive. Besides, the max response in assay [1] was 9.51% (inactive). In addition, the remaining parasite growth % (stronger effect = lower value) in assay [2] amounted to 74.1%. The activity, percent of control in [3] was 57.9%. The compound also came in with a remaining proliferation (% of control), lower = more inhibition in [4] of 74%.
